Reference: PubChem BioAssay
Several values for one entry are separate records, joined by “and”; a condition that tells them apart may be missing. Equal values may be shown once. For some of these results: Measured potencies and affinities stand elsewhere. Activity calls are given as the source filed them. Unless noted, no rule for the calls is given here.

Assays:
[1] = polyglutamine-triggered caspase-3 activation inhibitors, cell-based (AID 1583); details: polyglutamine-induced caspase-3 activation, cell assay; stronger effect = higher value;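 tested at 10 µM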
[2] = suppressors of polyQ aggregation in yeast, 75Q-TubU reporter (AID 1593); details: Yeast 75Q polyglutamine aggregation reporter
[3] = rescue of polyQ-huntingtin neuronal dysfunction in worms, whole organism, C. elegans mechanosensory neurons, N-terminal huntingtin (AID 1599); details: touch response, stronger effect = higher value
[4] = inhibitors of mitochondrial cytochrome c release, biochemical, purified mitochondria (AID 1603); details: stronger effect = lower value;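 also: mouse liver mitochondria challenged with calcium chloride; signal normalized to the plate average as 100%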
[5] = inhibitors of polyQ protein aggregation (AID 1604); details: polyglutamine-induced protein aggregation inhibition assay; stronger effect = higher value; tested at 2.5 µM
[6] = enhancers of glutamate uptake in motor neurons, MN-1 cell line (AID 1612); details: MN-1 motor neuron cells, stronger effect = higher value;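 also: tested at 1 µM final; 0% = mean of DMSO vehicle wells on each plate; positive means more glutamate uptake than control and negative means less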
[7] = reducers of polyQ inclusions in PC12 cells, cell-based, NGF-treated PC12, GFPQ80 (AID 1614); details: PC12 NGF-treated GFP-polyQ80 inclusion reduction;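 also: lower means fewer inclusions and 0 means no inclusions at all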
[8] = suppressors of polyglutamine aggregation in yeast, 75Q-TubH (AID 1616); details: S. cerevisiae 75Q-TubH polyglutamine aggregation suppression; stronger effect = higher value
[9] = hESC survival regulators, cell-based (AID 493140); details: human embryonic stem cell survival screen; stronger effect = higher value;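 also: cells exposed to compounds for four days before counting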
[10] = liver-stage malaria parasite growth inhibition, primary screen, cell-based, HepG2, luciferase luminescence, HepG2 viability (AID 624349; in the data active = parasite load remaining mostly below about 12%, no sharp cut-off; inactive = mostly above about 10%;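 also: 100% = mean of DMSO negative control wells on the same plate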); details: P. berghei liver stage in HepG2, luciferase luminescence, concentration not given here; parasite load remaining: stronger effect = lower value; viability: measured here: HepG2 viability without parasites
[11] = biological target: 6-phosphogluconate dehydrogenase, decarboxylating (Homo sapiens) (UniProt P52209); experiment: 6PGD enzyme inhibitors, primary screen, biochemical, human, recombinant enzyme, NADPH absorbance (AID 1159550;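 active = at least 20% inhibition of 6-phosphogluconate dehydrogenase activity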); details: recombinant 6PGD, NADPH absorbance 341 nm; at 10 µM; stronger effect = higher value
6-phosphogluconate dehydrogenase, decarboxylating (Homo sapiens), sequence (P52209 whole entry, looked up): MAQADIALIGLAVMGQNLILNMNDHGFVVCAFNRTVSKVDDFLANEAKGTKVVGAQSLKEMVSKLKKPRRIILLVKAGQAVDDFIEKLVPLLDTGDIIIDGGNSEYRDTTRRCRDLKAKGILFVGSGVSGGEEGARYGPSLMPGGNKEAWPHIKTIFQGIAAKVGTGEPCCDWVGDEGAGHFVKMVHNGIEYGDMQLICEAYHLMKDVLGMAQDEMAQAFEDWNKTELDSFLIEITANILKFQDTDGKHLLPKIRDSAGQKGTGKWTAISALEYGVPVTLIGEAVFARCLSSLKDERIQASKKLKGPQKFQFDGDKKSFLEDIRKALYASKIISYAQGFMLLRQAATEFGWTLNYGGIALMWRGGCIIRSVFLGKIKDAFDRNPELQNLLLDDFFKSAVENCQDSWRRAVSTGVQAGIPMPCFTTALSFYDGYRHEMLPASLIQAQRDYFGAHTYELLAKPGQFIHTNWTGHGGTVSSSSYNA

[12] = differential killing of epithelial or mesenchymal cells, primary screen, imaging, PC-3E GFP, TEM4-18 mCherry, co-culture (AID 1345086;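 active = compounds killing one labelled cell type while sparing the other, by normalised counts and ratio limits, not self-fluorescent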;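 as to all read-outs here: cells exposed to compound for 72 h before imaging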;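 as to red/green cell ratio (normalised): normalised mesenchymal count divided by normalised epithelial count so high means epithelial killing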); details: imaging cell counts, at 1 µM; for red/green cell ratio (normalised): actives lie on both sides, counts scaled to control wells, 1 = unselective
[13] = sensitizers of A549 cells to miR-34 induction, primary screen, imaging, A549 dox-inducible miR-34, nuclei and caspase counts (AID 1347080;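 active = compounds whose cell count with miR-34 switched on is under 0.7 times the count with it off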); details: A549 miR-34 inducible, Hoechst nuclei count, 48 h
[14] = survival rescue of mitochondrial mutant cells in low glucose, primary screen, MELAS cybrids, Rieske KO mouse fibroblasts, CellTiter-Glo (AID 1508586;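 active = mean z-score across replicates of 1.96 or higher in either the MELAS or the Rieske mutant cell line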;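 also: z relative to plate mean and SD of compound and empty wells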)
[15] = biological target: NAD(+) hydrolase SARM1 (Homo sapiens) (UniProt Q6SZW1); experiment: SARM1 TIR NADase inhibitors, cell lysate, NAD-Glo luminescence (AID 1508614;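 active = compound whose remaining NAD level is above about 45 nM, limit read from the data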;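 also: higher remaining NAD means stronger inhibition of SARM1 NADase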); details: SAM-TIR HEK293T lysate NADase, at 1 µM, stronger effect = higher value
NAD(+) hydrolase SARM1 (Homo sapiens), sequence (Q6SZW1 whole entry, looked up, the tested form may be a part): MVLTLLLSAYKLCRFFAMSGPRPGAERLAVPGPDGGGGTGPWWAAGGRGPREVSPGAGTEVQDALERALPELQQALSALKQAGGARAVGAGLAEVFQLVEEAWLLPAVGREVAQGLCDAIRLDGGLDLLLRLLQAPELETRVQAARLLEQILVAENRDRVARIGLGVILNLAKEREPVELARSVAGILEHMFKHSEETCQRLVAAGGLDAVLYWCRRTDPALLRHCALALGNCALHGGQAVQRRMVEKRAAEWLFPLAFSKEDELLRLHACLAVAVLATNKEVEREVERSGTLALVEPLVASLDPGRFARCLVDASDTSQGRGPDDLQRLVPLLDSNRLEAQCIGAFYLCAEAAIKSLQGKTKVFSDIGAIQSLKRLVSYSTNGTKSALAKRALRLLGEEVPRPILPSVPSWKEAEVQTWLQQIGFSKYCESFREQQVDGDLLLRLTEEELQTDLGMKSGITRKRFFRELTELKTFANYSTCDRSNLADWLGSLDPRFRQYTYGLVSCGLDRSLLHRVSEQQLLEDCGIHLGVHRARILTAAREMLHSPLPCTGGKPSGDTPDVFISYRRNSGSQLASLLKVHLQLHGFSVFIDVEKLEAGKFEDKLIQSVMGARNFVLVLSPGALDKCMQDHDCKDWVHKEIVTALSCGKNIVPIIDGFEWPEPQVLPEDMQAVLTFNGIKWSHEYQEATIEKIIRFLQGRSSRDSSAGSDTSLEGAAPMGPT

[16] = biological target: Mitogen-activated protein kinase 7 (Homo sapiens) (UniProt Q13164); experiment: ERK5 transactivation activators in reporter cells, primary screen, cell-based, HTS (AID 1508626;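 active = luciferase signal above three times the same-plate solvent-only control wells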;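 also: luciferase driven by Gal4-ERK5 fusion binding five Gal4 sites before minimal TATA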); details: HeLa Gal4-ERK5 transactivation, 18 h, at 5 µM, stronger effect = higher value
Mitogen-activated protein kinase 7 (Homo sapiens), sequence (Q13164 whole entry, looked up, the tested form may be a part): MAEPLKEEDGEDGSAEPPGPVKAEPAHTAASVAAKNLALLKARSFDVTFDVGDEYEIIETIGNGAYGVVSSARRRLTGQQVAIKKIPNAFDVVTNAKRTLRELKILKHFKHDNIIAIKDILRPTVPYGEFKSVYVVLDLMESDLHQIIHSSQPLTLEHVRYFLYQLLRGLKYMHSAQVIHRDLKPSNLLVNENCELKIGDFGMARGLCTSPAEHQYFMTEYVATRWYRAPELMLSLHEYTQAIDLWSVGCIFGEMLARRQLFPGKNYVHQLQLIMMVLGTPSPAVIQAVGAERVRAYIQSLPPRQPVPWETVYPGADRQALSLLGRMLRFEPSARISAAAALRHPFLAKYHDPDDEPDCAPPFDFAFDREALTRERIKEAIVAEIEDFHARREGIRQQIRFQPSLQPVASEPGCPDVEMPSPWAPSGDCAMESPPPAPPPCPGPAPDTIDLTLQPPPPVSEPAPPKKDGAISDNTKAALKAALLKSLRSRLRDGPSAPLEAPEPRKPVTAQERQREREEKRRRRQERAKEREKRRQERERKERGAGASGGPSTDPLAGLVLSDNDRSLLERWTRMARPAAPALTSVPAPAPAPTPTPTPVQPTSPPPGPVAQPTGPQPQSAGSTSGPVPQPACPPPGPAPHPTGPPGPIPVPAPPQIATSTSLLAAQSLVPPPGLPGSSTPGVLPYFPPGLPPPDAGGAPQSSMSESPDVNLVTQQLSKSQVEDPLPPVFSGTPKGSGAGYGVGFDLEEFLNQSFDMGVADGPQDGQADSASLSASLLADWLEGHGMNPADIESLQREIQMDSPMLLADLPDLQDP

[17] = circadian clock period modulators, cell-based, LOPAC library, luminescence reporter (AID 2774); details: circadian reporter cells, at 7 µM, actives lie on both sides;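 also: values are relative to mean of DMSO wells on each plate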
[18] = phospholipid biosynthesis inhibitors in animal cells, primary screen, cell-based, LOPAC library, screen 4 (AID 1347384); details: phospholipid biosynthesis inhibition screen, at 10 µM
[19] = viability rescue of complex I mutant cybrids, primary screen, cell-based, galactose medium, ATP luminescence (AID 1645843;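 active = z-score of at least 1.8 in each of two replicates, scored against plate mean and spread of sample wells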;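 also: positive z means more ATP and so rescue of galactose-driven cybrid death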); details: complex I mutant cybrid cells, 72 h, stronger effect = higher value
[20] = measured here: epithelial PC-3E GFP cell survival
[21] = measured here: mesenchymal TEM4-18 mCherry cell survival
[22] = stronger effect = lower value, cell number ratio, induced over uninduced
[23] = measured here: relative caspase fold change +Dox/-Dox
[24] = measured here: total cells with miR-34 induction, stronger effect = lower value
[25] = measured here: total cells without miR-34 induction

`CC(C(=O)O)c1ccc(N2Cc3ccccc3C2=O)cc1` (stereo not drawn) showed an inhibition [1] of -2.1%, a score [2] of 0.89 and a rescue above control [3] of -4.46. For the same compound, the cytochrome c release ratio [4] was 1.17, the inhibition of aggregation [5] was 83.7% and the glutamate uptake change [6] was -13.2%. For the same compound, the inclusion score [7] was 2.5, the aggregation suppression score [8] was 1.02 and the survival [9] was 4.83 (inactive). The parasite load remaining [10] was 132% (inactive) and 273% (inactive) and 101% (inactive), the viability [10] was 95.7% and 78.1% and 95.5% and the inhibition [11] was -13% (inactive). The red/green cell ratio (normalised) [12] was 1.39 (inactive), the normalised cell number [12, 20] was 0.94 and the normalised cell number [12, 21] was 1.31. For the same compound, the fold change [13, 22] was 0.881 (inactive) and 0.915 (inactive), the fold change [13, 23] was 1.39 and 0.964 and the cell count [13, 24] was 9440 and 11300. For the same compound, the cell count [13, 25] was 10700 and 12400, the z-score ([14]; MELAS cybrid survival, CellTiter-Glo 48 h, stronger effect = higher value) was 0.44 (inactive) and the z-score ([14]; Rieske KO mouse fibroblast survival, CellTiter-Glo 72 h) was -0.221. For the same compound, the remaining NAD [15] was 10 nM (inactive) and the luciferase signal [16] was 68 AU (inactive).

With `Cn1c(=O)c2[nH]c(C3CCCC3)nc2n(C)c1=O` the inhibition [1] was 24.6%, the score [2] was 1.3 and the rescue above control [3] was 12.7. It also gave a cytochrome c release ratio [4] of 0.91, an inhibition of aggregation [5] of -13.7% and a glutamate uptake change [6] of 10.7%. For the same compound, the inclusion score [7] was 1.5, the aggregation suppression score [8] was 1.14 and the period change [17] was 0.02 h (inactive). The inhibition [11] was -7.2% (inactive), the red/green cell ratio (normalised) [12] was 0.82 (inactive) and the normalised cell number [12, 20] was 1.23. The normalised cell number [12, 21] was 1.01, the fold change [13, 22] was 0.947 (inactive) and the fold change [13, 23] was 1.51. The cell count [13, 24] was 9200, the cell count [13, 25] was 9710 and the outcome [18] was “inactive”. The luciferase signal [16] was 44 AU (inactive) and the z-score [19] was 0.92 (inactive).
